Experimental data taken from PubChem BioAssay.
Records with an inconclusive call do not appear. For some of these results: Results with a measured potency or affinity are listed apart. The source made the active and inactive calls.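 Rule for the calls, unless noted: active = luciferase signal above three times the same-plate solvent-only control wells; inactive = the rest.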

Key:
[1] = biological target: Mitogen-activated protein kinase 7 (Homo sapiens) (UniProt Q13164); assay: ERK5 transactivation activators in reporter cells, primary screen, cell-based, HTS (AID 1508626); details: HeLa Gal4-ERK5 transactivation, 18 h, at 5 µM, stronger effect = higher value;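 note: luciferase driven by Gal4-ERK5 fusion binding five Gal4 sites before minimal TATA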
[2] = polyglutamine-triggered caspase-3 activation inhibitors, cell-based (AID 1583); details: polyglutamine-induced caspase-3 activation, cell assay; stronger effect = higher value;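 tested at 10 µM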
[3] = suppressors of polyQ aggregation in yeast, 75Q-TubU reporter (AID 1593); details: Yeast 75Q polyglutamine aggregation reporter
[4] = rescue of polyQ-huntingtin neuronal dysfunction in worms, whole organism, C. elegans mechanosensory neurons, N-terminal huntingtin (AID 1599); details: touch response, stronger effect = higher value
[5] = inhibitors of mitochondrial cytochrome c release, biochemical, purified mitochondria (AID 1603); details: stronger effect = lower value;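 note: mouse liver mitochondria challenged with calcium chloride; signal normalized to the plate average as 100%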
[6] = inhibitors of polyQ protein aggregation (AID 1604); details: polyglutamine-induced protein aggregation inhibition assay; stronger effect = higher value; tested at 2.5 µM
[7] = enhancers of glutamate uptake in motor neurons, MN-1 cell line (AID 1612); details: MN-1 motor neuron cells, stronger effect = higher value;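 note: tested at 1 µM final; 0% = mean of DMSO vehicle wells on each plate; positive means more glutamate uptake than control and negative means less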
[8] = suppressors of polyglutamine aggregation in yeast, 75Q-TubH (AID 1616); details: S. cerevisiae 75Q-TubH polyglutamine aggregation suppression; stronger effect = higher value
[9] = liver-stage malaria parasite growth inhibition, primary screen, cell-based, HepG2, luciferase luminescence, HepG2 viability (AID 624349; in the data active = parasite load remaining mostly below about 12%, no sharp cut-off; inactive = mostly above about 10%;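 note: 100% = mean of DMSO negative control wells on the same plate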); details: P. berghei liver stage in HepG2, luciferase luminescence, concentration not given here; parasite load remaining: stronger effect = lower value; viability: measured here: HepG2 viability without parasites
[10] = protection against mutant huntingtin cytotoxicity, PC12 cells, LDH release (AID 1610); details: PC12 mutant huntingtin toxicity, final LDH at 4 uM, stronger effect = lower value
[11] = inhibitors of polyQ aggregate elongation, biochemical, solid-phase synthetic aggregates, QA3 (AID 1585; call rule not given here); details: biotin-polyQ incorporation; EC50: measured here: elongation inhibition potency; inhibition: at 100 µM, stronger effect = higher value
[12] = reducers of polyQ inclusions in PC12 cells, cell-based, NGF-treated PC12, GFPQ80 (AID 1614); details: PC12 NGF-treated GFP-polyQ80 inclusion reduction;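 note: lower means fewer inclusions and 0 means no inclusions at all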

Mitogen-activated protein kinase 7 (Homo sapiens), sequence (Q13164 whole entry, looked up, the tested form may be a part): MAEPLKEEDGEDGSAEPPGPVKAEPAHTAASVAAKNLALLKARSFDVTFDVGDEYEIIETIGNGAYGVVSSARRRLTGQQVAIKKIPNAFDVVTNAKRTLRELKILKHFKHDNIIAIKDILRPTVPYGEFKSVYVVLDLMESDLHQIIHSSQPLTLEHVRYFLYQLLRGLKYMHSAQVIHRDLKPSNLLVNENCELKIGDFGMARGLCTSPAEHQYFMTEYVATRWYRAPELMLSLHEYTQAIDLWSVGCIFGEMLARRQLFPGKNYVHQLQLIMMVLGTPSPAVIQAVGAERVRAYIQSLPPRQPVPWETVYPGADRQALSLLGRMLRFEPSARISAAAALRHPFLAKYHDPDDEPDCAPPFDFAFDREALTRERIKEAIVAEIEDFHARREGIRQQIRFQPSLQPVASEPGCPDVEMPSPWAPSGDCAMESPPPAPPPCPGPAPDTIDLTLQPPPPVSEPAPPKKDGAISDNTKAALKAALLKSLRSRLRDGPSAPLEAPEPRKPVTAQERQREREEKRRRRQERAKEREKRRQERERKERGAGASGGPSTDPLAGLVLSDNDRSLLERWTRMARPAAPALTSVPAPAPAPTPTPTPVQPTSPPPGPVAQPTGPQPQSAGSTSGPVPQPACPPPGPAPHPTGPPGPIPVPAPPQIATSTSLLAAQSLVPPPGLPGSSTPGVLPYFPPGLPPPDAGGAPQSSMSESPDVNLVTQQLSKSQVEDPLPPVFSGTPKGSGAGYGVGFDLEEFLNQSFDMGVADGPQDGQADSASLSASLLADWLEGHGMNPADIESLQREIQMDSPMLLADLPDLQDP

## CC(C)CCC[C@@H](C)C1CC[C@H]2[C@@H]3CCC4CC(=O)CC[C@]4(C)[C@H]3CC[C@]12C (stereo partly specified)
[1]
  luciferase signal: 52 AU (inactive)

## CC1=C2[C@@H]([C@H](C)CC[C@H]2/C=C(\C)C(=O)O)[C@H](O)C1
[1]
  luciferase signal: 24 AU (inactive)

## CO/N=C(/C(=O)NC1C(=O)N2C(C(=O)O)=C(CSc3nc(=O)c(=O)[nH]n3C)CS[C@H]12)c1csc(N)n1 (stereo partly specified)
[1]
  luciferase signal: 52 AU (inactive)

## NCCC(=O)c1ccccc1N
[1]
  luciferase signal: 88 AU (inactive)

## COc1cc(-c2oc3cc(O)ccc3c(=O)c2O)ccc1O
[1]
  luciferase signal: 92 AU (inactive)

## Cc1cccc2c3c(ccc12)C1=C(C(=O)C3=O)[C@@H](C)CO1
[1]
  luciferase signal: 156 AU (inactive)

## CC[C@H](CC[C@@H](C)[C@H]1CC[C@H]2[C@@H]3CC[C@H]4C[C@@H](O)CC[C@]4(C)[C@H]3CC[C@]12C)C(C)C
[1]
  luciferase signal: 12 AU (inactive)

## COc1ccc(-c2cc(=O)c3c(O)c(OC)c(OC)c(OC)c3o2)cc1
[1]
  luciferase signal: 120 AU (inactive)

## Nc1ncnc2c1ncn2[C@H]1C[C@H](O)[C@@H](CO)O1
[1]
  luciferase signal: 136 AU (inactive)

## Oc1ccc2c(c1)OC[C@]1(O)Cc3cc(O)c(O)cc3[C@H]21
[1]
  luciferase signal: 28 AU (inactive)

## C=C[C@](C)(O)CCC=C(C)C
[1]
  luciferase signal: 36 AU (inactive)

## CCCCCCCCCCCCCCC(C(=O)O)C(O)(CC(=O)OC)C(=O)O (stereo unspecified)
[1]
  luciferase signal: 64 AU (inactive)

## C[C@H](CCC(=O)O)[C@H]1CC[C@H]2[C@@H]3CC[C@@H]4C[C@H](O)CC[C@]4(C)[C@H]3C=C[C@]12C
[1]
  luciferase signal: 16 AU (inactive)

## CC(=O)O[C@H]1CC[C@@]2(C)C(=CC[C@H]3[C@@H]4CC[C@H]([C@H](C)CCCC(C)C)[C@@]4(C)CC[C@@H]32)C1
[1]
  luciferase signal: 56 AU (inactive)

## C=C1C(=O)C23C(O)C1CCC2C12COC3(O)C(O)C1C(C)(C)CCC2O (stereo unspecified)
[1]
  luciferase signal: 108 AU (inactive)

## CC(C)c1c(O)ccc2c1CCC1[C@@](C)(CO)CCC[C@]21C (stereo partly specified)
[1]
  luciferase signal: 112 AU (inactive)

## CC(=O)Oc1cc(C)c2c(c1C=O)Oc1c(c(C)c(OC(C)=O)c3c1C(OC(C)=O)OC3=O)OC2=O (stereo unspecified)
[1]
  luciferase signal: 172 AU (inactive)

## CC[C@H](/C=C/[C@@H](C)[C@H]1CC[C@H]2[C@@H]3CCC4=CC(=O)CC[C@]4(C)[C@H]3CC[C@]12C)C(C)C
[1]
  luciferase signal: 56 AU (inactive)

## COC(=O)CC[C@@H](C)[C@H]1CC[C@H]2[C@@H]3CC[C@@H]4C[C@H](O)CC[C@]4(C)[C@H]3C[C@H](O)[C@]12C
[1]
  luciferase signal: 108 AU (inactive)

## O=c1cc(-c2cccc(O)c2)oc2ccc(O)cc12
[1]
  luciferase signal: 124 AU (inactive)

## CC(=O)OCC(=O)[C@@]1(O)CCC2C3CC[C@@H]4C[C@H](O)CC[C@]4(C)C3C(=O)C[C@@]21C (stereo partly specified)
[1]
  luciferase signal: 112 AU (inactive)

## CNS(=O)(=O)c1ccc(NC(=O)c2ccccc2C(=O)O)cc1
[1]
  luciferase signal: 28 AU (inactive)

## CC(C)=CCC[C@@H](C)[C@@H]1CC[C@]2(C)C3=C(CC[C@@]12C)[C@@]1(C)CC[C@H](O)C(C)(C)[C@@H]1CC3
[1]
  luciferase signal: 68 AU (inactive)

## COc1cc2c(cc1OC)C1Cc3ccc(OC)c(OC)c3CN1CC2 (stereo unspecified)
[1]
  luciferase signal: 52 AU (inactive)

## CC(C)CCC[C@@H](C)[C@H]1CC[C@H]2[C@@H]3CC[C@H]4C[C@H](O)CC[C@]4(C)[C@H]3CC[C@]12C
[1]
  luciferase signal: 140 AU (inactive)

## C[C@H](CCC(=O)O)[C@H]1CC[C@H]2[C@@H]3CC[C@@H]4CCCC[C@]4(C)[C@H]3CC[C@]12C
[1]
  luciferase signal: 36 AU (inactive)

## COC(=O)Oc1ccccc1C(=O)O
[1]
  luciferase signal: 40 AU (inactive)

## O=c1c(O)c(-c2ccc(O)c(O)c2)oc2c(O[C@@H]3O[C@H](CO)[C@@H](O)[C@H](O)[C@H]3O)c(O)cc(O)c12
[1]
  luciferase signal: 36 AU (inactive)

## C[C@@]12CCc3occc3[C@H]1CC[C@@]13C[C@@H](CC[C@H]12)[C@@](O)(CO)C3
[1]
  luciferase signal: 40 AU (inactive)

## CC1C(=O)OC2CC34C5CC(C(C)(C)C)C36C(OC(=O)C6O)OC4(C(=O)O5)C21O (stereo unspecified)
[1]
  luciferase signal: 36 AU (inactive)

## CC(C)CCC[C@@H](C)[C@H]1CC[C@H]2[C@@H]3C(=O)C=C4C[C@@H](O)CC[C@]4(C)[C@H]3CC[C@]12C
[1]
  luciferase signal: 80 AU (inactive)

## CC(C)=CCC/C(C)=C/CC/C(C)=C/CC/C(C)=C/CO
[1]
  luciferase signal: 0 AU (inactive)

## CC(C)(O)[C@H]1CC[C@]2(C)[C@H]3CC[C@@H]4[C@@]5(C)CCCC(C)(C)[C@@H]5[C@@H](O)C[C@@]4(C)[C@]3(C)CC[C@@H]12
[1]
  luciferase signal: 84 AU (inactive)

## CC(C)CCC[C@@H](C)[C@H]1CC[C@H]2[C@@H]3C=CC4=CC(=O)CC[C@]4(C)[C@H]3CC[C@]12C
[1]
  luciferase signal: 44 AU (inactive)

## CC(=O)O[C@H]1CC[C@]2(C)[C@H]3CC=C4[C@@H]5CC(C)(C)CC[C@]5(C)CC[C@@]4(C)[C@]3(C)CC[C@H]2C1(C)C
[1]
  luciferase signal: 64 AU (inactive)

## CC(C)CCC[C@@H](C)[C@H]1CC[C@H]2[C@@H]3CC(=O)[C@H]4C[C@@H](O)CC[C@]4(C)[C@H]3CC[C@]12C
[1]
  luciferase signal: 216 AU (active)

## C=CCSC[C@H](N)C(=O)O
[1]
  luciferase signal: 44 AU (inactive)

## CC1(C)CC[C@]2(C(=O)O)CC[C@]3(C)C(=CC[C@@H]4[C@@]5(C)CC[C@H](O)C(C)(C)[C@@H]5[C@H](O)C[C@]43C)[C@@H]2C1
[1]
  luciferase signal: 84 AU (inactive)

## CC(=O)[C@H]1CC[C@H]2[C@@H]3CCC4=CC(=O)CC[C@]4(C)[C@H]3C(OC(=O)CCC(=O)O)C[C@]12C (stereo partly specified)
[1]
  luciferase signal: 60 AU (inactive)

## CC(=O)N[C@@H](Cc1c[nH]c2ccccc12)C(N)=O
[2]
  inhibition: 11.7%
[3]
  score: 1.31
[4]
  rescue above control: 23.8
[5]
  cytochrome c release ratio: 0.46
[6]
  inhibition of aggregation: 60.3%
[7]
  glutamate uptake change: -9.38%
[8]
  aggregation suppression score: 1.53
[9]
  parasite load remaining: 142% (inactive)
  viability: 71.9%
[1]
  luciferase signal: 80 AU (inactive)

## CCCCC(=O)OC1(C(=O)CO)C(C)CC2C3CCC4=CC(=O)C=CC4(C)[C@@]3(F)[C@@H](O)CC21C (stereo partly specified)
[2]
  inhibition: 9.05%
[3]
  score: -0.8
[4]
  rescue above control: -0.98
[5]
  cytochrome c release ratio: 1.65
[6]
  inhibition of aggregation: 82%
[10]
  normalised LDH release: 0.899
[7]
  glutamate uptake change: 9.55%
[8]
  aggregation suppression score: 1.32

## CC(=O)OCC(=O)[C@H]1CC[C@H]2[C@@H]3CC=C4C[C@@H](O)CC[C@]4(C)[C@H]3CC[C@]12C
[1]
  luciferase signal: 256 AU (active)

## CC1CCC2(OC1)OC1CC3C4CCC5C[C@@H](O)CCC5(C)C4=CCC3(C)C1C2C (stereo partly specified)
[1]
  luciferase signal: 644 AU (active)

## O=c1c(O)cc2c(O)oc3c(=O)c(O)cc4c3c2c1CC=4O
[2]
  inhibition: -1.16%
[11]
  EC50: 44 µM
  inhibition: 82% (active)
[3]
  score: -1.91
[4]
  rescue above control: -6.17
[5]
  cytochrome c release ratio: 1.61
[6]
  inhibition of aggregation: 25.2%
[7]
  glutamate uptake change: -0.57%
[12]
  inclusion score: 2
[8]
  aggregation suppression score: 0.786

## CC(=O)O[C@@H]1C=C[C@@]2(C)C(C[C@@H](OC(C)=O)[C@@]3(C)C4=CC(=O)O[C@@H](c5ccoc5)[C@]4(C)CCC23)C1(C)C (stereo partly specified)
[1]
  luciferase signal: 20 AU (inactive)

## NCC1CCC(N)C(OC2C(N)CC(N)C(OC3OC(CO)C(O)C(N)C3O)C2O)O1 (stereo unspecified)
[2]
  inhibition: -33.2%
[3]
  score: 0.99
[4]
  rescue above control: -7.39
[5]
  cytochrome c release ratio: 0.86
[6]
  inhibition of aggregation: 4.76%
[7]
  glutamate uptake change: 14.5%
[12]
  inclusion score: 1.5
[8]
  aggregation suppression score: 1.46

## CC1(C)CCCC2(C)C3C(O)CC2(C)C(O)C31 (stereo unspecified)
[1]
  luciferase signal: 64 AU (inactive)

## C[C@@H]1CC[C@@]2(OC1)O[C@H]1C[C@H]3[C@@H]4CC[C@@H]5C[C@@H](O)CC[C@]5(C)[C@H]4CC[C@]3(C)[C@H]1[C@@H]2C
[1]
  luciferase signal: 20 AU (inactive)

## O=S(=O)([O][Al])OC[C@H]1O[C@@](COS(=O)(=O)[O][Al])(O[C@H]2O[C@H](COS(=O)(=O)[O][Al])[C@@H](OS(=O)(=O)[O][Al])[C@H](OS(=O)(=O)[O][Al])[C@H]2OS(=O)(=O)[O][Al])[C@@H](OS(=O)(=O)[O][Al])[C@@H]1OS(=O)(=O)[O][Al]
[1]
  luciferase signal: 84 AU (inactive)

## C=C1CC[C@@]2(OC1)O[C@H]1C[C@H]3[C@@H]4CC=C5C[C@@H](O)C[C@@H](O)[C@]5(C)[C@H]4CC[C@]3(C)[C@H]1[C@@H]2C
[1]
  luciferase signal: 84 AU (inactive)

## CC(=O)OC1C[C@@]2(C)C(CC[C@@H]2C(C)=O)C2CCC3=CC(=O)CC[C@]3(C)C12 (stereo partly specified)
[1]
  luciferase signal: 108 AU (inactive)

## C[C@@H]1OC(Oc2c(-c3ccc(O)c(O)c3)oc3cc(O)cc(O)c3c2=O)[C@H](O)[C@H](O)[C@H]1O (stereo partly specified)
[2]
  inhibition: -5.21%
[3]
  score: 1.19
[4]
  rescue above control: 16.2
[5]
  cytochrome c release ratio: 0.64
[6]
  inhibition of aggregation: 72.2%
[7]
  glutamate uptake change: -4.44%
[12]
  inclusion score: 2
[8]
  aggregation suppression score: 1.5
